Results: PubChem BioAssay (NCI)
Values joined by “and” are separate entries in the source; they are usually repeats but may differ in a detail not shown here. Identical values can stand only once. The panel holds about 83,000 compounds, 20% with a hit somewhere; the sample as a whole holds those more often.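 48-hour exposure, single concentration, 96-well plates; percent growth endpoint where 0 means no net growth. Active: below 10.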 Values without a mark were called inactive. Active and inactive are the calls of the source.

tested on: ACHN renal; assay: NCI-60 one-dose screen, 48 h (100 = growth as untreated, 0 = no growth, -100 = all killed); conditions: 10 µM unless noted

For `COc1ccc(NC(=O)N/N=C/c2c[nH]c3ccccc23)cc1`, which growth is on record?
The growth was 51.1%.

How did the growth turn out when `CCC(=O)c1cc(C(=O)OC)c2ccc3c4ccccc4ccc3n12` was run?
The growth was 0.659% (active).

For `Cc1oc(-c2ccccc2)nc1CN[C@@H]1C[C@@H]2C[C@H]([C@H]1C)C2(C)C`, which growth is on record?
The growth was 25.8%.

tested on: CAKI-1 renal; assay: as above; conditions: 10 µM unless noted

With `C=CC(=O)N1CCN(c2ccc3nc4c(nc3c2C(F)(F)F)C(=O)c2ncccc2C4=O)CC1` as the compound, how does the growth read?
Its growth is 36%.

`O=C(N/N=C/c1ccc(-c2cccc([N+](=O)[O-])c2)s1)c1[nH]c2ccc(Br)cc2c1-c1ccccc1` was tested. Which growth did it give?
Its growth is 90.4%.

For `CCCCNc1ccc2c3c(cccc13)C(=O)N(NCC(O)COc1ccc3c(C)cc(=O)oc3c1)C2=O` (stereo unspecified), which growth is on record?
The growth was 85.6%.

With `CC(=O)Nc1cccc(-n2c(COc3ccc(Br)cc3)nc3ccccc32)c1` as the compound, how does the growth read?
Its growth is 72.4% and 101%.

Which growth does the source give for `CC(=O)c1c2c(c3ccc4c5ccccc5ccc4n13)C(=O)c1ccccc1C2=O` here?
Its growth is 85.6%.

Which growth does the source give for `CC1=NN(C2=NC(=O)C(CC(=O)Nc3ccccc3C(F)(F)F)S2)C(c2ccc(N(C)C)cc2)C1` (stereo unspecified) here?
Its growth is 71%.

For `O=C(CSc1nc2sc3c(c2c(=O)n1-c1ccc(Cl)cc1)CCCC3)N/N=C/C=C/c1ccccc1`, which growth is on record?
The growth was 38.5%.

Which growth does the source give for `CC(C)(C)OC(=O)N1CCC2(CC1)Oc1ccccc1[C@H]1CC(c3ccc(Br)cc3)=NN12` here?
The growth was 41.1%.

`Cc1ccc(/C=C/C(=O)c2ccc(S(=O)(=O)NCCNc3nc(N(C)C)nc(N4CCOCC4)n3)cc2)cc1` was tested. Which growth did it give?
Its growth is 64.6%.

How did the growth turn out when `N#CCc1nnc(NC(=O)c2ccc(-n3c(=O)[nH]c4ccccc4c3=O)cc2)s1` was run?
Its growth is 86.3%.

`COc1cc(NC(=O)CSc2nnc(-c3ccc(-c4nc5ccc(Cl)cc5[nH]4)cc3)o2)cc(OC)c1OC` was tested. Which growth did it give?
Its growth is 68.3%.

With `N/C(=N\c1nc2ccccc2s1)NC(=O)Nc1ccccc1[N+](=O)[O-]` as the compound, how does the growth read?
The growth was 16%.

How did the growth turn out when `O=C(NNC(=O)c1ccc(OCc2nc3ccc(Cl)cc3[nH]2)cc1)Nc1ccc(Cl)c(Cl)c1` was run?
Its growth is 91.8%.

How did the growth turn out when `C/C(=N\Nc1ccc(C(=O)O)cc1)c1cnn(-c2cc(=O)[nH]c3ccc(C)cc23)c1C` was run?
Its growth is 89.7%.

With `O=C1Nc2cc(-c3ccc(NS(=O)(=O)c4ccc([N+](=O)[O-])cc4)cc3)ccc2/C1=C/c1ccc[nH]1` as the compound, how does the growth read?
The growth was -17.4% (active).

With `CCCCCCCCCCCCCCCCCC(=O)Nc1ccc(OC)cc1` as the compound, how does the growth read?
Its growth is 98%.

How did the growth turn out when `CCN1C(=O)N(CC)C2NNC(Sc3c(C(=O)O)c4ccccc4n(CCC(C)C)c3=O)=NC21` (stereo unspecified) was run?
The growth was 38.9%.

`COc1ccc(NC(=O)N/N=C/c2c[nH]c3ccccc23)cc1` was tested. Which growth did it give?
The growth was 44%.
